# Results taken from PubChem BioAssay (NCI).
# This is part of a sample that, as a whole, favours compounds with a hit. Of some 79,000 tested, about 15% had one in any assay. A number with no mark means an inactive call. Activity calls are given as the source filed them. Rule as the data show it: active = growth inhibition above about 70%; inactive = the rest.
# Columns and labels:
# [1] = NCI Yeast Anticancer Drug Screen. Data for the rad52 strain (AID 147);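 also: 0% = growth of vehicle-treated control cultures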; details: S. cerevisiae rad52 mutant growth inhibition, stronger effect = higher value
# Method in brief: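 Compounds are applied to a genetically defined yeast strain lacking normal DNA damage repair, and inhibition of growth is expressed relative to cultures given vehicle only.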
# [2] = NCI Yeast Anticancer Drug Screen. Data for the wt1 strain (AID 149);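 also: 0% = growth of vehicle-treated wt1 cultures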; details: S. cerevisiae wt1 strain (SPY 50644) growth inhibition, stronger effect = higher value
# Method in brief: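 Vehicle-normalised growth inhibition; strain wt1; compound exposure.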
# [3] = NCI Yeast Anticancer Drug Screen. Data for the rad50EPP+ strain (AID 151);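 also: 0% = growth of vehicle-treated control cultures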; details: S. cerevisiae rad50 mutant strain, stronger effect = higher value
# Method in brief: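 Compounds were applied to the rad50EPP+ yeast strain, which bears a defined DNA repair alteration, and growth inhibition was determined relative to vehicle-treated cultures.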
# [4] = NCI Yeast Anticancer Drug Screen. Data for the mgt1 strain (AID 153); details: S. cerevisiae mgt1 mutant growth inhibition, stronger effect = higher value
# Method in brief: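 Strain: mgt1 yeast, one of a set carrying defined DNA damage repair or cell cycle control alterations. Compound-treated growth compared with vehicle.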
# [5] = NCI Yeast Anticancer Drug Screen. Data for the rad50 strain (AID 155);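 also: 0% = growth of vehicle-only cultures of the same strain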; details: S. cerevisiae rad50 strain growth inhibition, stronger effect = higher value
# Method in brief: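 A DNA repair-deficient yeast mutant serves as the test organism; compound-induced growth inhibition is calculated against vehicle-treated cells.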
# [6] = NCI Yeast Anticancer Drug Screen. Data for the mec2-1 strain (AID 157); details: S. cerevisiae mec2-1 strain, stronger effect = higher value
# Method in brief: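 Strain: mec2-1 (DNA repair/cell cycle alteration). Compound exposure, then growth measured; inhibition expressed relative to vehicle.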
# [7] = NCI Yeast Anticancer Drug Screen. Data for the rad14 strain (AID 159);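 also: 0% = growth of vehicle-treated control cultures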; details: S. cerevisiae rad14 strain growth inhibition, stronger effect = higher value
# Method in brief: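 Vehicle-treated cultures served as the baseline for growth inhibition of a DNA repair-mutant yeast strain exposed to each compound.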
# [8] = NCI Yeast Anticancer Drug Screen. Data for the sgs1 mgt1 strain (AID 161);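 also: 0% = growth of cultures given vehicle only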; details: S. cerevisiae sgs1 mgt1 strain, stronger effect = higher value
# Method in brief: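 Test agents were incubated with a DNA-repair-mutant yeast strain. Growth was then read and compared against vehicle-treated controls.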
# [9] = NCI Yeast Anticancer Drug Screen. Data for the CLN2oe strain (AID 163);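 also: 0% = growth of vehicle-only control cultures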; details: S. cerevisiae CLN2oe strain, stronger effect = higher value
# Method in brief: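 Growth of a genetically modified yeast strain is measured after compound exposure and compared with cultures given vehicle alone.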
# [10] = NCI Yeast Anticancer Drug Screen. Data for the cln2 rad14 strain (AID 165);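 also: 0% = growth equal to vehicle treated cultures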; details: S. cerevisiae cln2 rad14 strain, stronger effect = higher value
# Method in brief: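 Compounds are applied to the cln2 rad14 yeast strain, and growth is then compared with that of vehicle-treated cultures to give inhibition.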
# [11] = NCI Yeast Anticancer Drug Screen. Data for the bub3 strain (AID 167); details: S. cerevisiae bub3 mutant strain, stronger effect = higher value
# Method in brief: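 Inhibition values come from growth of compound-treated mutant yeast normalised to vehicle-treated controls.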
# [12] = NCI Yeast Anticancer Drug Screen. Data for the wt2 strain (AID 169);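 also: 0% = growth of vehicle-treated yeast cultures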; details: S. cerevisiae wt2 strain growth inhibition, stronger effect = higher value
# Method in brief: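 This strain belongs to a panel of yeast strains with defined genetic alterations in DNA damage repair or cell cycle control. Compounds are applied, and growth inhibition is measured against vehicle-treated cultures.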
# [13] = NCI Yeast Anticancer Drug Screen. Data for the mlh1 strain (AID 171);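 also: 0% = growth of vehicle-treated control cultures of the same strain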; details: S. cerevisiae mlh1 strain growth inhibition, stronger effect = higher value
# Method in brief: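 Growth of the mutant yeast strain after compound exposure, expressed as inhibition relative to vehicle-only controls.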
# [14] = NCI Yeast Anticancer Drug Screen. Data for the sgs1 strain (AID 173);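 also: 0% = growth of vehicle-only control cultures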; details: S. cerevisiae sgs1 mutant, stronger effect = higher value
# Method in brief: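 Growth of a yeast strain bearing a defined genetic alteration is measured after compound treatment. Inhibition is expressed relative to vehicle-only controls.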
# [15] = NCI Yeast Anticancer Drug Screen. Data for the mlh1 rad18 strain (AID 175); details: S. cerevisiae mlh1 rad18 strain growth inhibition, stronger effect = higher value
# Method in brief: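 Read-out is yeast growth inhibition, calculated against vehicle-only controls. The compound was applied to a strain engineered with DNA damage repair alterations.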
# [16] = NCI Yeast Anticancer Drug Screen. Data for the rad18 strain (AID 177); details: S. cerevisiae rad18 mutant growth inhibition, stronger effect = higher value
# Method in brief: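 Growth of the mutant yeast strain after compound exposure, normalised to vehicle-only cultures.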
# [17] = at 5.0 µM (retest, dose inferred, filed as 0.5)
# [18] = at 50.0 µM (retest, dose inferred, filed as 5.0)
smiles,measurement,setting,value
C[C@@]12CCC(=O)C=C1CC[C@H]1C2=CC[C@]2(C)C1CC[C@@]2(C)O (stereo partly specified),growth inhibition,[1]; at 1.2 µM,-12%
same,growth inhibition,[1]; at 3.7 µM,-3%
same,growth inhibition,[1]; at 11.0 µM,-4%
same,growth inhibition,[1]; at 33.0 µM,69%
same,growth inhibition,[1]; at 100.0 µM,91% (active)
same,growth inhibition,[2]; at 1.2 µM,-13%
same,growth inhibition,[2]; at 3.7 µM,-26%
same,growth inhibition,[2]; at 11.0 µM,-23%
same,growth inhibition,[2]; at 33.0 µM,54%
same,growth inhibition,[2]; at 100.0 µM,91% (active)
same,growth inhibition,[3]; at 1.2 µM,-1%
same,growth inhibition,[3]; at 3.7 µM,-6%
same,growth inhibition,[3]; at 11.0 µM,-8%
same,growth inhibition,[3]; at 33.0 µM,-12%
same,growth inhibition,[3]; at 100.0 µM,1%
same,growth inhibition,[4]; at 1.2 µM,12%
same,growth inhibition,[4]; at 3.7 µM,19%
same,growth inhibition,[4]; at 11.0 µM,38%
same,growth inhibition,[4]; at 33.0 µM,86% (active)
same,growth inhibition,[4]; at 100.0 µM,96% (active)
same,growth inhibition,[5]; at 1.2 µM,1%
same,growth inhibition,[5]; at 3.7 µM,7%
same,growth inhibition,[5]; [17],27%
same,growth inhibition,[5]; at 11.0 µM,5%
same,growth inhibition,[5]; at 33.0 µM,63%
same,growth inhibition,[5]; [18],60%
same,growth inhibition,[5]; at 50.0 µM,74.2% (active)
same,growth inhibition,[5]; at 100.0 µM,85% (active)
same,growth inhibition,[6]; at 1.2 µM,8%
same,growth inhibition,[6]; at 3.7 µM,10%
same,growth inhibition,[6]; [17],44%
same,growth inhibition,[6]; at 11.0 µM,15%
same,growth inhibition,[6]; at 33.0 µM,85% (active)
same,growth inhibition,[6]; [18],82% (active)
same,growth inhibition,[6]; at 50.0 µM,66.5%
same,growth inhibition,[6]; at 100.0 µM,96% (active)
same,growth inhibition,[7]; at 1.2 µM,-22%
same,growth inhibition,[7]; at 3.7 µM,-25%
same,growth inhibition,[7]; at 11.0 µM,-10%
same,growth inhibition,[7]; at 33.0 µM,70% (active)
same,growth inhibition,[7]; at 100.0 µM,92% (active)
same,growth inhibition,[8]; [17],-27%
same,growth inhibition,[8]; [18],78% (active)
same,growth inhibition,[8]; at 50.0 µM,77.5% (active)
same,growth inhibition,[9]; at 1.2 µM,32%
same,growth inhibition,[9]; at 3.7 µM,-2%
same,growth inhibition,[9]; at 11.0 µM,0%
same,growth inhibition,[9]; at 33.0 µM,75% (active)
same,growth inhibition,[9]; at 100.0 µM,93% (active)
same,growth inhibition,[10]; [17],46%
same,growth inhibition,[10]; [18],30%
same,growth inhibition,[10]; at 50.0 µM,56.9%
same,growth inhibition,[11]; at 1.2 µM,-1%
same,growth inhibition,[11]; at 3.7 µM,19%
same,growth inhibition,[11]; [17],-28%
same,growth inhibition,[11]; at 11.0 µM,28%
same,growth inhibition,[11]; at 33.0 µM,80% (active)
same,growth inhibition,[11]; [18],54%
same,growth inhibition,[11]; at 50.0 µM,75.5% (active)
same,growth inhibition,[11]; at 100.0 µM,96% (active)
same,growth inhibition,[12]; at 1.2 µM,-26%
same,growth inhibition,[12]; at 3.7 µM,-19%
same,growth inhibition,[12]; at 11.0 µM,-18%
same,growth inhibition,[12]; at 33.0 µM,64%
same,growth inhibition,[12]; at 100.0 µM,92% (active)
same,growth inhibition,[13]; at 1.2 µM,-27%
same,growth inhibition,[13]; at 3.7 µM,-11%
same,growth inhibition,[13]; at 11.0 µM,4%
same,growth inhibition,[13]; at 33.0 µM,63%
same,growth inhibition,[13]; at 100.0 µM,90% (active)
same,growth inhibition,[14]; at 1.2 µM,1%
same,growth inhibition,[14]; at 3.7 µM,-6%
same,growth inhibition,[14]; at 11.0 µM,14%
same,growth inhibition,[14]; at 33.0 µM,72% (active)
same,growth inhibition,[14]; at 100.0 µM,91% (active)
same,growth inhibition,[15]; [17],25%
same,growth inhibition,[15]; [18],58%
same,growth inhibition,[15]; at 50.0 µM,50.5%
same,growth inhibition,[16]; at 1.2 µM,-2%
same,growth inhibition,[16]; at 3.7 µM,0%
same,growth inhibition,[16]; at 11.0 µM,10%
same,growth inhibition,[16]; at 33.0 µM,76% (active)
same,growth inhibition,[16]; at 100.0 µM,92% (active)
CCN(CC)CCBr,growth inhibition,[1]; at 1.2 µM,1%
same,growth inhibition,[1]; at 3.7 µM,4%
same,growth inhibition,[1]; at 11.0 µM,12%
same,growth inhibition,[1]; at 33.0 µM,43%
same,growth inhibition,[1]; at 100.0 µM,82% (active)
same,growth inhibition,[2]; at 1.2 µM,-1%
same,growth inhibition,[2]; at 3.7 µM,1%
same,growth inhibition,[2]; at 11.0 µM,-6%
same,growth inhibition,[2]; at 33.0 µM,-4%
same,growth inhibition,[2]; at 100.0 µM,-8%
same,growth inhibition,[3]; at 1.2 µM,2%
same,growth inhibition,[3]; at 3.7 µM,6%
same,growth inhibition,[3]; at 11.0 µM,27%
same,growth inhibition,[3]; at 33.0 µM,68%
same,growth inhibition,[3]; at 100.0 µM,92% (active)
same,growth inhibition,[4]; at 1.2 µM,-2%
same,growth inhibition,[4]; at 3.7 µM,0%
same,growth inhibition,[4]; at 11.0 µM,-1%
same,growth inhibition,[4]; at 33.0 µM,-1%
same,growth inhibition,[4]; at 100.0 µM,-2%
same,growth inhibition,[5]; at 1.2 µM,0%
same,growth inhibition,[5]; at 3.7 µM,-38%
same,growth inhibition,[5]; [17],9%
same,growth inhibition,[5]; at 11.0 µM,13%
same,growth inhibition,[5]; at 33.0 µM,53%
same,growth inhibition,[5]; [18],65%
same,growth inhibition,[5]; at 50.0 µM,70.2% (active)
same,growth inhibition,[5]; at 100.0 µM,89% (active)
same,growth inhibition,[6]; at 1.2 µM,-1%
same,growth inhibition,[6]; at 3.7 µM,0%
same,growth inhibition,[6]; [17],-9%
same,growth inhibition,[6]; at 11.0 µM,3%
same,growth inhibition,[6]; at 33.0 µM,1%
same,growth inhibition,[6]; [18],7%
same,growth inhibition,[6]; at 50.0 µM,-12.4%
same,growth inhibition,[6]; at 100.0 µM,28%
same,growth inhibition,[7]; at 1.2 µM,-1%
same,growth inhibition,[7]; at 3.7 µM,-1%
same,growth inhibition,[7]; at 11.0 µM,-1%
same,growth inhibition,[7]; at 33.0 µM,-1%
same,growth inhibition,[7]; at 100.0 µM,7%
same,growth inhibition,[8]; [17],4%
same,growth inhibition,[8]; [18],38%
same,growth inhibition,[8]; at 50.0 µM,37.5%
same,growth inhibition,[9]; at 1.2 µM,0%
same,growth inhibition,[9]; at 3.7 µM,-5%
same,growth inhibition,[9]; at 11.0 µM,-5%
same,growth inhibition,[9]; at 33.0 µM,-7%
same,growth inhibition,[9]; at 100.0 µM,-4%
same,growth inhibition,[10]; [17],-2%
same,growth inhibition,[10]; [18],1%
same,growth inhibition,[10]; at 50.0 µM,1.5%
same,growth inhibition,[11]; at 1.2 µM,0%
same,growth inhibition,[11]; at 3.7 µM,-3%
same,growth inhibition,[11]; [17],-3%
same,growth inhibition,[11]; at 11.0 µM,-7%
same,growth inhibition,[11]; at 33.0 µM,-6%
same,growth inhibition,[11]; [18],-7%
same,growth inhibition,[11]; at 50.0 µM,-11.4%
same,growth inhibition,[11]; at 100.0 µM,-16%
same,growth inhibition,[12]; at 1.2 µM,-1%
same,growth inhibition,[12]; at 3.7 µM,6%
same,growth inhibition,[12]; at 11.0 µM,0%
same,growth inhibition,[12]; at 33.0 µM,-3%
same,growth inhibition,[12]; at 100.0 µM,-3%
same,growth inhibition,[13]; at 1.2 µM,-1%
same,growth inhibition,[13]; at 3.7 µM,-1%
same,growth inhibition,[13]; at 11.0 µM,-1%
same,growth inhibition,[13]; at 33.0 µM,-2%
same,growth inhibition,[13]; at 100.0 µM,-1%
same,growth inhibition,[14]; at 1.2 µM,0%
same,growth inhibition,[14]; at 3.7 µM,4%
same,growth inhibition,[14]; at 11.0 µM,15%
same,growth inhibition,[14]; at 33.0 µM,42%
same,growth inhibition,[14]; at 100.0 µM,73% (active)
same,growth inhibition,[15]; [17],5%
same,growth inhibition,[15]; [18],15%
same,growth inhibition,[15]; at 50.0 µM,19.9%
same,growth inhibition,[16]; at 1.2 µM,17%
same,growth inhibition,[16]; at 3.7 µM,54%
same,growth inhibition,[16]; at 11.0 µM,86% (active)
same,growth inhibition,[16]; at 33.0 µM,92% (active)
same,growth inhibition,[16]; at 100.0 µM,96% (active)
